# Test results taken from PubChem BioAssay (NCATS).
# Records with an inconclusive call do not appear. Where a call stands in place of a potency, no number is given. Calls of active or inactive are those of the source. The call rests on the fitted dose curve; in most records, active means well fitted cell-killing curve with a large enough effect; inconclusive means small, poorly fitted or top-dose-only effect, or effect the other way; inactive means flat fitted curve, though single readings scatter.
# Tested on: Tov-21-G
# Test: Primary qHTS to identify gynecologic anti-cancer compounds using libraries of approved drugs and bioactive compounds (AID 1345084); further: nearly all actives have a fitted effect of over 55% in size
# Details: Gynecologic cancer cell panel viability, ATPlite luminescence, 48 h; series mostly up to 57.5 µM
# How it was run: (§1)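 48 h compound exposure at 37 C, 5% CO2; five-point qHTS. ATPlite luminescence readout of cell ATP.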
# Potency means the concentration at half of the fitted maximal effect.
row,SMILES,Potency
1,Cc1nc(C(=O)NCC(=O)O)c(O)c2ccc(Oc3ccccc3)cc12,inactive
2,Nc1ccc(-c2ccc3ncc4ccc(=O)n(-c5cccc(C(F)(F)F)c5)c4c3c2)cn1,17.8 µM (active)
3,COc1nc(C)cnc1NS(=O)(=O)c1cccnc1-c1ccc(-c2nnco2)cc1,inactive
4,C[C@H](c1ccc(F)cc1CCCC(=O)O)N(c1cc(F)ccc1F)S(=O)(=O)c1ccc(Cl)cc1,inactive
5,CC(C)(OCc1nn(Cc2ccccc2)c2ccccc12)C(=O)O,inactive
6,CN(C)c1nc(Cc2ccc(NC(=O)c3ccc(C(F)(F)F)cc3)cc2)nc(N(C)C)c1CC(=O)O,inactive
7,CCC(=O)N1CCN(c2ccc(-n3c(=O)ccc4cnc5ccc(-c6cnc7ccccc7c6)cc5c43)cc2C(F)(F)F)CC1,0.0794 µM (active)
8,c1cc(OCCN2CCCCC2)cc(-c2n[nH]c3ccc(-c4ncn[nH]4)cc23)c1,inactive
9,Cc1cccc2c1CC[C@H](CN1CCC(c3c(Cl)cccc3Cl)CC1)C[C@@H]2O,inactive
10,CCCCn1c(=O)n(Cc2ccccc2F)c(=O)c2[nH]c(Cc3ccc(NC(C)=O)cc3)nc21,inactive
11,Nc1ncnc2c1c(-c1cccc(OCc3ccccc3)c1)cn2C1CC(CN2CCC2)C1 (centres undefined),35.5 µM (active)
12,C[C@@H](N)c1ccc(C(=O)Nc2ccnc3[nH]ccc23)cc1,31.6 µM (active)
13,NC1(C(=O)N[C@@H](CCO)c2ccc(Cl)cc2)CCN(c2ncnc3[nH]ccc23)CC1,0.794 µM (active)
14,COc1cc2ncnc(Nc3cc(Br)c(O)c(Br)c3)c2cc1OC,inactive
15,NC(=O)c1noc([C@H](CCCC2CCCCC2)CC(=O)NO)n1,inactive
16,CS(=O)(=O)c1ccc(C2=C(c3ccccc3)C(=O)OC2)cc1,inactive
17,COc1ccc(-c2ccc3ncc4c(c3c2)n(-c2ccc(N3CCNCC3)c(C(F)(F)F)c2)c(=O)n4C)cn1,35.5 µM (active)
18,COC(=O)N1CCN(Cc2cccc(NC(=O)Nc3ccc(C)nc3)c2F)CC1,inactive
19,Fc1ccc(CNc2ncnc3ccc(F)cc23)cc1,inactive
20,NS(=O)(=O)c1ccc(Nc2nc(OCC3CCCCC3)c3[nH]cnc3n2)cc1,15.8 µM (active)
21,C[C@@H]1CCO[C@H]2Cn3cc(C(=O)NCc4ccc(F)cc4F)c(=O)c(O)c3C(=O)N12,25.1 µM (active)
22,Cc1csc(-c2nnc(Nc3ccc(Oc4ncccc4-c4ccnc(N)n4)cc3)c3ccccc23)c1,inactive
23,C[C@@]1(C(=O)Nc2ccc(F)nc2)CCCN1c1nc(Nc2cc(C3CC3)[nH]n2)c2cccn2n1,12.6 µM (active)
24,CCN1CCC(n2cc(CNc3cc(Cl)c4ncc(C#N)c(Nc5ccc(F)c(Cl)c5)c4c3)nn2)CC1,inactive
25,CN1c2ccccc2C(=O)N2CCc3c([nH]c4ccccc34)C21 (centres undefined),8.91 µM (active)
26,C=CC(=O)Nc1cccc(Sc2nc(Nc3ccc(N4CCN(C)CC4)cc3)ncc2Cl)c1,12.6 µM (active)

# Tested on: Tov112D
# Test: as above
# Details: Gynecologic cancer cell panel viability, ATPlite luminescence, 48 h; series mostly up to 57.5 µM
# How it was run: as §1
row,SMILES,Potency
1,Cc1nc(C(=O)NCC(=O)O)c(O)c2ccc(Oc3ccccc3)cc12,inactive
2,COc1nc(C)cnc1NS(=O)(=O)c1cccnc1-c1ccc(-c2nnco2)cc1,inactive
3,CCN1CCN(c2ccc(Nc3cc(N(C)C(=O)Nc4c(Cl)c(OC)cc(OC)c4Cl)ncn3)cc2)CC1,inactive
4,CCn1c(-c2nonc2N)nc2cncc(CNC3CCNCC3)c21,inactive
5,COc1ccc(Cn2ccc3ccc(C(=O)NO)cc32)cc1,inactive
6,C[C@H](c1ccc(F)cc1CCCC(=O)O)N(c1cc(F)ccc1F)S(=O)(=O)c1ccc(Cl)cc1,inactive
7,CC(C)(OCc1nn(Cc2ccccc2)c2ccccc12)C(=O)O,inactive
8,CN(C)c1nc(Cc2ccc(NC(=O)c3ccc(C(F)(F)F)cc3)cc2)nc(N(C)C)c1CC(=O)O,inactive
9,c1cc(OCCN2CCCCC2)cc(-c2n[nH]c3ccc(-c4ncn[nH]4)cc23)c1,inactive
10,Cc1cccc2c1CC[C@H](CN1CCC(c3c(Cl)cccc3Cl)CC1)C[C@@H]2O,inactive
11,CCCCn1c(=O)n(Cc2ccccc2F)c(=O)c2[nH]c(Cc3ccc(NC(C)=O)cc3)nc21,inactive
12,C[C@@H](N)c1ccc(C(=O)Nc2ccnc3[nH]ccc23)cc1,25.1 µM (active)
13,NC1(C(=O)N[C@@H](CCO)c2ccc(Cl)cc2)CCN(c2ncnc3[nH]ccc23)CC1,inactive
14,COc1cc2ncnc(Nc3cc(Br)c(O)c(Br)c3)c2cc1OC,inactive
15,NC(=O)c1noc([C@H](CCCC2CCCCC2)CC(=O)NO)n1,inactive
16,CS(=O)(=O)c1ccc(C2=C(c3ccccc3)C(=O)OC2)cc1,inactive
17,COc1ccc(-c2ccc3ncc4c(c3c2)n(-c2ccc(N3CCNCC3)c(C(F)(F)F)c2)c(=O)n4C)cn1,15.8 µM (active)
18,COC(=O)N1CCN(Cc2cccc(NC(=O)Nc3ccc(C)nc3)c2F)CC1,inactive
19,Fc1ccc(CNc2ncnc3ccc(F)cc23)cc1,inactive
20,NS(=O)(=O)c1ccc(Nc2nc(OCC3CCCCC3)c3[nH]cnc3n2)cc1,inactive
21,C[C@@]1(C(=O)Nc2ccc(F)nc2)CCCN1c1nc(Nc2cc(C3CC3)[nH]n2)c2cccn2n1,inactive
22,CCN1CCC(n2cc(CNc3cc(Cl)c4ncc(C#N)c(Nc5ccc(F)c(Cl)c5)c4c3)nn2)CC1,inactive
23,CN1c2ccccc2C(=O)N2CCc3c([nH]c4ccccc34)C21 (centres undefined),3.55 µM (active)
